# Screening data: PubChem BioAssay, The Scripps Research Institute Molecular Screening Center
# Most compounds without a hit are left out; they make up all but 2.6% or so of the library.
# PAFAH1B3 FP inh: PAFAH1B3 enzyme inhibitors, primary screen, biochemical, fluorescence polarization, human; recombinant PAFAH1B3, FP-rhodamine probe; AID 492972, 2010; Platelet-activating factor acetylhydrolase IB subunit alpha1 (Homo sapiens), Q15102; inhibition, % at 3.39 µM; hit rate 0.28% among 340,000;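 active means inhibition above the screen-wide average of all tested compounds plus 3 SD, cut at about 25% in these data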;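 further: 0% = enzyme with DMSO only and 100% = wells lacking PAFAH1B3 protein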
# Target sequence (Q15102 whole entry, looked up): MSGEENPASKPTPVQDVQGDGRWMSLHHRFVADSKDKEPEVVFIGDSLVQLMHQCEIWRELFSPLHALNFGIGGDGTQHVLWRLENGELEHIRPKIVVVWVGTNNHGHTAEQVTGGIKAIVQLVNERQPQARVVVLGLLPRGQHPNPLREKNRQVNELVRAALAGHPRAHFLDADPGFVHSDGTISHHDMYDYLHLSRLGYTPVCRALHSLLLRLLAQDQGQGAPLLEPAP
# PKA-R1A act: activators of PKA-R1A holoenzyme, primary screen, biochemical, fluorescence polarization, Cy5-IP20, bovine R1A, mouse PKAc | cAMP-dependent protein kinase type I-alpha regulatory subunit (Bos taurus) + … | hit rate 0.083% among 340,000 | activation, % at 11.4 µM | PKA-R1A dissociation; scaled: DMSO 0%, 113 µM cGMP 100% | AID 504707, 2011;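 active means percent activation above the mean of all tested compounds plus 3 SD, cut at about 19% in these data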;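 further: higher means more PKAc released from R1A so a rise in polarization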
# PAFAH1B2 FP inh: PAFAH1B2 enzyme inhibitors, primary screen, biochemical, fluorescence polarization, human. hit rate 1.2% among 340,000. Platelet-activating factor acetylhydrolase IB subunit alpha2 (Homo sapiens), P68402. recombinant PAFAH1B2, FP-rhodamine activity probe. inhibition, % at 3.39 µM;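 active means inhibition above the mean of all tested compounds plus 3 SD, cut at about 24% in these data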;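 further: 0% = enzyme with DMSO and 100% = wells lacking PAFAH1B2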
# Target sequence (P68402 whole entry, looked up): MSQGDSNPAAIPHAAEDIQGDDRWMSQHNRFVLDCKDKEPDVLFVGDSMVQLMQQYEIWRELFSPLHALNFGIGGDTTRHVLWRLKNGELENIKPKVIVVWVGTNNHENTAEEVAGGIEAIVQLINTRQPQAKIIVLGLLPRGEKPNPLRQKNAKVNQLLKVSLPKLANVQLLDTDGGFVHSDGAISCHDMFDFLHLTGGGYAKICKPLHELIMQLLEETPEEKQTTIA
# PKA-R2B activ: activators of PKA-R2B holoenzyme, primary screen, biochemical, fluorescence polarization, Cy5-IP20, human; PKA-R2B holoenzyme dissociation; R2B truncated from residue 108, S112A mutant; 0% DMSO only, 100% 113 µM cGMP; activation, % at 11.4 µM; hit rate 0.079% among 340,000; AID 504700, 2011;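 active means activation above a cutoff set at the mean over all compounds plus 3 SD, cut at about 18% in these data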;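 further: higher means more holoenzyme dissociation and a rise in polarization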
# pPAFAH inh: pPAFAH enzyme inhibitors, primary screen, biochemical, fluorescence polarization, human; inhibition, % at 3.39 µM; recombinant pPAFAH, FP-rhodamine probe fluorescence polarization; hit rate 1.5% among 330,000; Platelet-activating factor acetylhydrolase (Homo sapiens), Q13093;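 active means inhibition above the mean inhibition across the screen plus 3 SD, cut at about 25% in these data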;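 further: inhibitors block binding of the rhodamine activity-based probe so polarization drops; 0% = enzyme with DMSO and 100% = wells lacking pPAFAH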
# PAFAH2 inh: PAFAH2 enzyme inhibitors, primary screen, biochemical, fluorescence polarization, human | recombinant PAFAH2, FP-rhodamine activity probe | inhibition, % at 3.39 µM | hit rate 0.99% among 340,000;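 active means inhibition above the mean over all tested compounds plus 3 SD, cut at about 30% in these data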;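 further: inhibitors block probe labeling of enzyme so polarization drops; 0% = enzyme with DMSO and 100% = wells lacking PAFAH2 protein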
# PAFAH2 FP conf: PAFAH2 enzyme inhibitors, confirmation, biochemical, fluorescence polarization, human; shares compounds with PAFAH2 inh; recombinant PAFAH2, FP-rhodamine activity probe; inhibition, % at 3.39 µM; hit rate 65% among 2,300;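 active means mean inhibition over three repeats above a set limit taken from the earlier primary screen, cut at about 30% in these data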;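 further: inhibitor blocks binding of rhodamine activity probe so polarization falls; 0% = enzyme with DMSO and 100% = wells lacking PAFAH2 protein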
# Active calls of the source: *; . = not tested or not shown.
SMILES,PAFAH1B3 FP inh,PKA-R1A act,PAFAH1B2 FP inh,PKA-R2B activ,pPAFAH inh,PAFAH2 inh,PAFAH2 FP conf
Cc1ccccc1NC(=S)N1CCN(c2ccccc2Cl)CC1,8,9,2,8,6,-6,.
COC(=O)C1(Cc2ccc3c(c2)CCC3)Cc2ccc3c(c2C1=O)CCC3 (configuration not stated),13,0,1,-7,.,3,.
CCN(c1cccc(C)c1)C1C(=O)c2ccccc2N1C(C)=O (configuration not stated),6,-17,12,-6,0,38*,12
Cc1ccc(C(=O)N2CCN(S(=O)(=O)c3ccccc3C#N)CC2)cc1S(=O)(=O)N1CCOCC1,9,3,0,1,0,11,.
COc1ccc(S(=O)(=O)Nc2cccc3c2O[C@H](CN(C)Cc2ccc(-c4ccccc4)cc2)[C@@H](C)CN([C@H](C)CO)C3=O)cc1,-1,14,8,1,19,7,.
COc1cc(OC)cc(C(=O)NNS(=O)(=O)c2ccc(F)cc2)c1,6,3,0,0,3,2,.
O=C(Nc1ccc(-c2n[nH]c(=S)o2)cc1)c1ccccc1,14,-3,9,-8,6,6,.
CN(CCN1CCOCC1)C(=O)c1cc(COc2ccc(F)c(F)c2)on1,-3,-2,-2,4,-3,-9,.
Cc1ccc(C(=O)OCC(=O)Nc2sccc2C(N)=O)cc1NC(=O)c1ccco1,-1,-13,-1,-6,1,16,.
COc1cc(C(=O)OCC(=O)NC2CCCC2)cc(OC)c1OC,7,-7,7,7,0,18,.
O=C(COC(=O)/C=C/c1ccc(F)cc1)NC1CCCC1,3,-7,3,1,.,79*,86*
O=[N+]([O-])c1ccc(CNCc2cc(Cl)ccc2O)cc1,9,-1,-3,-2,0,12,.
CN(CC(=O)Nc1ccccc1Cl)C(=O)COC(=O)C1CCN(c2ccc(C(F)(F)F)cn2)CC1,10,2,2,3,7,6,.
O=c1c2c([nH]c3ccccc13)C(=C1CCCC1)CC2,12,-13,9,5,16,33*,7
CN(C)S(=O)(=O)c1ccc(C(=O)N2CCN(S(=O)(=O)c3cccs3)CC2)cc1,-4,1,4,-8,2,42*,39*
O=C(O)c1cc(-c2ccc(/C=C3/SC(=S)N(Cc4ccccc4)C3=O)o2)ccc1Cl,3,1,3,6,.,34*,26
CN(C)S(=O)(=O)c1ccc(Cl)c(NC(=O)COC(=O)c2ccc3c(c2)NC(=O)CS3)c1,1,-5,1,4,0,48*,40*
Cc1cccc(NC(=O)COC(=O)c2n[nH]c3ccccc23)c1C,4,-5,-1,-9,-5,59*,46*
Cn1c(N)c(C(=O)COC(=O)Cc2ccc(Cl)c(Cl)c2)c(=O)n(C)c1=O,8,6,3,4,4,13,.
N/C(Cc1ccc([N+](=O)[O-])cc1)=N\OC(=O)c1ccccc1F,15,5,-2,-11,2,38*,23
O=Cc1ccc(C(=O)OCC(=O)NCc2ccco2)cc1,2,2,-1,-8,-5,20,.
O=C(COC(=O)C1C2CC3OC(=O)C1C3C2)Nc1cccc(Cl)c1 (configuration not stated),7,-7,6,9,2,77*,84*
CC(C)c1ccc(-c2csc3nc[nH]c(=O)c23)cc1,-3,-8,6,-1,5,10,.
Cc1ccc(C(=O)Nc2ccc(NC(=O)c3ccco3)c(C)c2)cc1,4,2,3,8,0,-1,.
CCN1CC(O)=C(c2nc3ccccc3s2)C1=N,5,-4,0,1,21,52*,23
SMILES,PAFAH1B3 FP inh,PKA-R1A act,PAFAH1B2 FP inh,PKA-R2B activ,pPAFAH inh,PAFAH2 inh,PAFAH2 FP conf
CC(=O)Nc1ccc(C(=O)OCC(=O)NCCC2=CCCCC2)cc1,6,1,-2,5,.,66*,61*
Cc1cc(C)nc(SCc2ccc(Cl)cc2)n1,5,0,9,11,6,2,.
CCOC(=O)C1=C(CSc2nc3c(cc2C#N)CN(C)CC3)OC(N)=C(C#N)C1c1ccncc1 (configuration not stated),13,2,11,-10,23,25,.
O=C(COC(=O)c1n[nH]c2ccccc12)Nc1ccc(Cl)cc1[N+](=O)[O-],1,-9,9,-4,-8,73*,64*
N/C(Cc1ccc(Cl)cc1)=N\OC(=O)c1ccc2ccccc2c1,-4,9,1,-15,20,36*,30*
CC(=O)c1ccc(S(=O)(=O)N(C)CC(=O)Nc2cccc(S(=O)(=O)N3CCCC3)c2)cc1,-3,-8,-5,-3,.,-3,.
Cc1ccsc1C(=O)OCC(=O)NC1CCCC1,-3,-11,3,-6,21,63*,47*
CC(=O)NC(Cc1ccc(F)cc1)C(=O)NC1CCN(C(=O)NCc2ccccc2)CC1 (configuration not stated),4,10,3,-6,5,-13,.
CCCCc1nnc(SCC(=O)Nc2nccs2)n1C,9,-5,6,-1,-1,4,.
O=C(COC(=O)c1ccc(OC(F)F)cc1)NCc1cccs1,7,0,4,6,17,56*,29
COc1cc(/C=C/C(=O)OCC(=O)NCc2cccs2)ccc1OC(F)F,3,9,-1,-4,6,33*,51*
O=C(COC(=O)C12CC3CC(CC(O)(C3)C1)C2)Nc1ccc(Cl)c(S(=O)(=O)N2CCOCC2)c1,12,7,4,-2,4,48*,24
CC(=O)Nc1cccc(C(=O)OCC(=O)Nc2ccc(Cl)cn2)c1,3,14,1,-5,-2,44*,33*
Cc1cccc(NC(=O)C(=O)NCC2CCCN2S(=O)(=O)c2cccs2)c1C (configuration not stated),9,-13,7,-15,7,5,.
O=C(COC(=O)/C=C/c1ccc(Cl)cc1)NC1CCCC1,6,-12,6,-3,2,64*,67*
CC(c1ccncn1)N(C)C(=O)c1ccc2oc(Cc3ccccc3)nc2c1 (configuration not stated),6,8,-3,-5,1,36*,27
